Results from PubChem BioAssay AID1006 (Sanford-Burnham Center for Chemical Genomics, 2008).
Hit rate of the full screen: of about 200,000 compounds, about 3,000 (1.5%) were called active. Shown is part of a subset that was picked to be rich in actives. Unmarked numbers belong to inactive results.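 The calls were made as follows: active = inhibition above about 50% when tested at 10 µM (limit read from the data); inactive = the rest.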

biological target: Luciferin 4-monooxygenase (Photinus pyralis) (UniProt P08659); assay: firefly luciferase enzyme inhibitors, primary screen, artefact control for luciferase-based inhibitor screens, biochemical, luminescence, ATPLite (AID 1006); settings: 10 min, at 10 µM, active compounds read high
Sequence (P08659 whole entry, looked up): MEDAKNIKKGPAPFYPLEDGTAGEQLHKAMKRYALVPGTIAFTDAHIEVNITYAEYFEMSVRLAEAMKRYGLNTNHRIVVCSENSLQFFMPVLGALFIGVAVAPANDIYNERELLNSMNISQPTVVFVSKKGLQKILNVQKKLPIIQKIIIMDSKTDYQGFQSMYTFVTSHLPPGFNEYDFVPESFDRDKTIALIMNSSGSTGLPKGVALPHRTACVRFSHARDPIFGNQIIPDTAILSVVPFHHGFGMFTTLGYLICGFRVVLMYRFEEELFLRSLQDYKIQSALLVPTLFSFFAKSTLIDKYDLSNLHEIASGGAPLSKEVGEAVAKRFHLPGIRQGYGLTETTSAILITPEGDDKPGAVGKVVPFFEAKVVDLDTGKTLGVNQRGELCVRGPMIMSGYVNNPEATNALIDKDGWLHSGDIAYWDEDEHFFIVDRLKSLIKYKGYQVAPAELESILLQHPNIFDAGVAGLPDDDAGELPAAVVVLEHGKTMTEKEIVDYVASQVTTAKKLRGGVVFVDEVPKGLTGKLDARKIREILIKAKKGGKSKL

Compound	inhibition
CC(C)c1nc(-c2ccccn2)no1	-5.3%
c1ccc(Nc2nc(N3CCOCC3)c3ccccc3n2)cc1	2%
COc1cc(SC)ccc1C(=O)Nc1cc(C)ccn1	80.7% (active)
COc1cccc(-c2cc(C(=O)N/N=C/c3ccc(OC)c(COC(C)=O)c3)c3ccccc3n2)c1	-1.7%
CCO[C@H]1OC(C(=O)O)=C[C@@H](C2CCCCC2)[C@@H]1CCCO	-12%
Cc1ccc(CNC(=O)CC2Sc3ccccc3NC2=O)cc1 (configuration not stated)	-6.5%
Cc1ccc(NC(=O)C(=O)NCc2ccc(/C=N/NC(=O)c3c(C)nc4cc(C)ccn34)o2)cc1	70.8% (active)
CCCN(CC1COc2ccccc2O1)C(=S)Nc1ccc(C)cc1 (configuration not stated)	-6.7%
Cc1ccc(C(=O)N2CCCCCC2)cc1Br	-7.1%
CCc1ccccc1N1C(=O)C2C3CC(=O)C(c4ccccc43)C2C1=O (configuration not stated)	-5.1%
Cc1ccc2nc(-c3ccccc3)cc(C(=O)O)c2c1	15.5%
O=C(CSc1ccccc1)Nc1ccc(C(=O)Nc2cccc(O)c2)cc1	1.9%
COc1cccc2sc(NNC(=O)c3nc4ccccc4s3)nc12	-1.8%
Cn1cc(CCC(=O)N2CCCC(C(=O)c3ccc(C(C)(C)C)cc3)C2)cn1 (configuration not stated)	1.3%
CCc1ccc(-c2cc(C(=O)NN3CCN(C)CC3)c3ccccc3n2)cc1	63% (active)
O=C(OC1CCOC1=O)c1ccc(-c2nc3ccccc3s2)s1 (configuration not stated)	91.4% (active)
Cc1cc2ccccn2c1C(=O)c1cccc(S(=O)(=O)N2CCOCC2)c1	4.2%
CCC(=O)N1CCC(C(N)=O)(N2CCCCC2)CC1	-4.7%
Cc1ccc(NC(=O)c2cccs2)cc1S(=O)(=O)N(C)C	15.2%
Cc1cccc(C(=O)c2cccc(C)c2)c1	-6.1%
COc1cccc(/C=N/Nc2cc(C)nc(-c3ccccc3O)n2)c1O	9.6%
COc1ccc(NC(=O)Nc2cccc3cccnc23)cc1	65.4% (active)
O=C(O)C1C2CC2CN1C(=O)c1ccc(Cl)cc1Cl (configuration not stated)	-5%
CC1=NN(C(=O)c2ccc(Br)cc2)C(O)(c2ccccc2)C1 (configuration not stated)	-3.1%
O=C(COC(=O)c1n[nH]c2ccccc12)NCc1ccccc1	-1.4%
COc1ccc2nc(Nc3nc4cc5c(cc4s3)OCCO5)sc2c1	11.3%

Compound	inhibition
Cc1ccc(SCCC(=O)Nc2cc(C)on2)cc1	-4.4%
Cc1cc(C(=O)COC(=O)C2CC2)c(C)n1-c1ccc(F)cc1	95% (active)
O=C(Nc1nnc(C2CC2)s1)c1ccccn1	63.4% (active)
CCc1ccc(-c2nnn(Cc3nn[nH]n3)n2)cc1	-1.9%
Cc1cc(NC(=O)CSc2nc3ccccc3n2CC(C)C)no1	-5.3%
COc1ccc(OC)c(N=Cc2c(O)[nH]c3ccccc23)c1	0.1%
Cc1cc(C(=O)Cn2cnc3cc([N+](=O)[O-])ccc3c2=O)c(C)n1CC1CCCO1 (configuration not stated)	1.6%
COc1cc(SC)ccc1C(=O)Nc1nc(C)cs1	97.7% (active)
COc1ccc(-c2csc(Cc3nc(O)cs3)n2)cc1	4.6%
Cc1ccc(-c2nc(-c3cccnc3)sc2CC(=O)Nc2ccc(C)c(Cl)c2)cc1	-1.9%
O=C1N=C(N2CCCC2)S/C1=C\c1cccc(Br)c1	-4.4%
O=[N+]([O-])c1ccc2oc(-c3cccc(O)c3)nc2c1	53.2% (active)
COc1ccc(NC(=O)c2ccc(OC)cc2)cc1	63.1% (active)
Cc1ccnc2nc(C(=O)OCC(=O)N(CC(C)C)CC(C)C)nn12	-5.4%
C/C(=C\C(=O)c1ccccc1)Nc1cccc(O)c1	44.4%
O=C(CC1Nc2ccccc2NC1=O)Nc1ccccc1NC(=O)CC1Nc2ccccc2NC1=O (configuration not stated)	7.9%
Cc1cccc(-n2c(C)cc(/C=N/NC(N)=S)c2C)c1	0.5%
O=C(Cc1ccc(F)cc1)N1CCN=C1SCc1cccc([N+](=O)[O-])c1	-8.2%
COc1ccc(C)cc1-n1nnnc1SCc1nc2ccccc2c(=O)[nH]1	0.3%
CN(C)c1ccc(C(CNC(=O)c2ccc(F)cc2)c2c[nH]c3ccccc23)cc1 (configuration not stated)	-0.6%
CCOc1ccc(-n2cnnn2)cc1S(=O)(=O)N1CCC(C)CC1C (configuration not stated)	-3.6%
O=C(Cc1cccs1)Nc1cccc(-c2nc3ccccc3[nH]2)c1	-1.9%
Cc1ccsc1C(=O)OCC(=O)c1cc(C)n(CC2CCCO2)c1C (configuration not stated)	90.3% (active)
CSc1ccccc1NC(=O)CN(C)CC(=O)Nc1ccc(Cl)cc1[N+](=O)[O-]	1.5%
COc1ccc(C/C(N)=N/OC(=O)c2ccco2)cc1OC	-2.2%
Cc1cc(C(=O)COC(=O)CCCN2C(=O)c3ccccc3C2=O)c(C)n1C	8.4%

Compound	inhibition
CCOc1ccc(C(=O)Nc2cccc(SC)c2)cc1	62.1% (active)
COc1cc(COCC(O)CN2CCN(Cc3ccc4c(c3)OCO4)CC2)cc(OC)c1OC (configuration not stated)	-5%
COc1ccccc1-n1ccnc1SCC(=O)NC(C)(C)C	-7.3%
CSc1ccc(/C=N/N2CCN(Cc3ccccc3Cl)CC2)cc1	-7.8%
CCOC(=O)c1ccc(NC(=O)C2CC(=O)Nc3nc4ccccc4n32)cc1 (configuration not stated)	0.7%
Cc1ccc(-c2cc(C(=O)N/N=C/C=C/c3ccco3)c3ccccc3n2)cc1C	73.1% (active)
Cc1ccc(N(C(=O)c2sc(C)nc2C)C(C(=O)NC(C)(C)C)c2ccncc2)cc1 (configuration not stated)	-4.2%
CC(=O)n1c(C=Nc2ccccc2)c(O)c2ccccc21	61.6% (active)
O=C(Nc1ccn(Cc2ccccc2)n1)c1n[nH]c([N+](=O)[O-])c1Cl	83% (active)
CCN(CC)c1ccc([N+](=O)[O-])cc1C(=O)O	-4.3%
CCCN(CCC)CCCNC(=O)CNC(=O)c1nn(-c2ccc(OC)cc2)c(=O)c2ccccc12	-0.3%
Cc1ccc(-n2c(C)cc(C(=O)CN3C(=O)C(=O)N(C4CCCC4)C3=O)c2C)cc1	-7.1%
Cc1cccc(-n2c(C)cc(/C=N\NC(=O)c3cccs3)c2C)c1	50.3% (active)
CCOC(=O)c1c(C)[nH]c(C2=NNC(=NC(C)COC)SC2)c1C (configuration not stated)	56.5% (active)
Cc1ccc(CN2CCN(Cc3cn(C)nc3-c3ccccc3)CC2CCO)o1 (configuration not stated)	-4.5%
CCOc1cc(NC(=O)c2ccccn2)c(OCC)cc1NC(=O)c1ccc(OC)cc1	-2.9%
O=C(COC(=O)C12CC3CC(CC(O)(C3)C1)C2)NC12CC3CC(CC(C3)C1)C2	-8.6%
C[C@@H]1CC[C@]2(O[C@@H](CCO)C[C@H](O)[C@H]2O)O1	-2.6%
CSCC[C@H](NC(=O)OC(C)(C)C)C(=O)N/N=C/c1cc2ccc(C)cc2nc1Cl	-6.9%
C/C(=N\Nc1nc(Nc2ccccc2)nc(N2CCOCC2)n1)c1cccs1	5.5%
Cc1ccccc1N/N=C/c1ccc(N2CCOCC2)cc1	-3.5%
Cc1ccc(C)c(NC(=S)NCC(c2cccnc2)N2CCOCC2)c1 (configuration not stated)	-5.6%
CSCc1ccc(C(=O)Nc2cc(C)cc(C)c2)cc1	77.9% (active)
CCCCNC(=O)N1CCN(S(C)(=O)=O)CC1	-1.2%
COc1ccc(-c2noc(-c3cccc(OC)c3OC)n2)cc1OC	48.7%
O=C1COc2ccc(C(=O)COC(=O)C3CC(O)CN3S(=O)(=O)c3ccc(Cl)cc3)cc2N1 (configuration not stated)	29.8%

Compound	inhibition
COc1cc(OC)cc(-c2nc(=S)n3ccsc3n2)c1	-2.1%
CCOC(=O)CSc1nnc(-c2ccc([N+](=O)[O-])cc2)o1	3%
COc1ccccc1CN(C)C(=O)C1(c2ccc(Cl)cc2)CC1	-4.2%
Cc1cc(/C=C2\SC(=Nc3ccc(N4CCOCC4)cc3)N(C)C2=O)c(C)n1-c1cccnc1	-0.4%
O=C(Oc1cccc(NC2=NS(=O)(=O)c3ccccc32)c1)c1ccncc1	-2.8%
CCN(CC)S(=O)(=O)c1cccc(C(=O)Nc2ccccc2)c1	-4.6%
CC/C(O)=C1\C(=O)CC(C)(C)CC1=NCCc1nc2ccccc2[nH]1	-2.7%
CC(=O)Nc1cccc(-c2nc3ccccc3s2)c1C	52% (active)
CCC1C/C(=C/c2cccs2)C(=O)/C(=C/c2cccs2)C1 (configuration not stated)	-5.8%
COC(=O)c1ccc(/C=N/OCC(=O)Nc2cc(F)ccc2F)cc1	0%
COc1ccc(C(=O)NCC(=O)N/N=C/c2ccc([N+](=O)[O-])s2)cc1OC	2.8%
O=C(Nc1ccn(Cc2ccc(F)cc2)n1)c1ccncc1	0.9%
Cc1ccc(N(C(=O)Cc2cccs2)C(C(=O)NCC2CCCO2)c2ccncc2)cc1 (configuration not stated)	-3.7%
O=C(/C=C\NCC(=O)c1ccccc1)c1ccccc1	14.5%
CCS(=O)(=O)C1=NSC2=NC(=O)/C(=C\c3cc(C)n(-c4cccc(OC)c4)c3C)C(=N)N21	12.2%
O=C(O)COc1ccc(-c2nccc(-c3cccs3)n2)cc1	77.5% (active)
COc1cccc(OC)c1C(=O)NC(=S)NCc1ccco1	-2.1%
c1ccc(-n2nnnc2-c2cccnc2)cc1	-0.4%
CNC(=O)NC(=O)C(OC(=O)c1cccc(S(=O)(=O)N2CCCCC2)c1)c1ccccc1 (configuration not stated)	-3.2%
Cc1onc(C(=O)NCc2ccc(F)cc2)c1[N+](=O)[O-]	8%
C/C(=N\Nc1ncc(Cl)cc1Cl)c1ccc(S(=O)(=O)NCc2ccco2)cc1	2%
CCOC(=O)CN1CCC(c2ccccc2)CC1	-0.7%
Cc1nc2cc(NC(=O)NCc3ccccc3)ccc2o1	12%
COc1ccc(C(=O)NC(=S)Nc2ccc(N3CCCC3)cc2)cc1OC	-14.5%
